From PubChem
SW480 rereplic – DNA re-replication induction in SW480 cells | AID 624297 | 340,000 compounds, 1.8% hits | SW480 DNA re-replication, Hoechst DNA content imaging, 48 h | Potency, µM (top dose mostly 46.1 µM), actives largely listed as activators; further: nearly all actives have a fitted effect of over 55% in size
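Image-based DNA-content assay: after two days of treatment, nuclei were labelled with the DNA dye Hoechst and imaged, and hits were compounds raising the count of nuclei showing high fluorescence intensity.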
IL-1B inflam inh – inhibitors of inflammasome signaling (IL-1 beta secretion) | activity change, % at 57.5 µM | 360,000 compounds, 4.7% hits | THP-1 LPS/ATP IL-1B secretion, AlphaLISA, 16 h; hits give low values; in the data active means activity change below about -50%; inconclusive means mostly about -30% to -49%
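Secreted IL-1B measured by AlphaLISA bead assay after 16 h compound exposure of THP-1 cells; compounds (final up to 57.5 uM) added 1 h before LPS (250 ng/mL) and ATP (1.25 mM) stimulation; lower signal means less secretion.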
MCF10A rereplic – inducers of DNA re-replication in MCF 10A breast cells; Potency, µM (top dose mostly 46.1 µM), actives largely listed as activators; AID 624296; MCF 10A DNA re-replication, Hoechst nuclear intensity, 48 h; 350,000 compounds, 2.9% hits; further: nearly all actives have a fitted effect of over 50% in size
Gal4-VP16 FLuc – Gal4-VP16 reporter inhibition counter-screen; Potency, µM (top dose mostly 53.6 µM), actives largely listed as inhibitors; Drosophila S2 Gal4-VP16 UAS-luciferase, luminescence, 20 h; 310,000 compounds, 3.5% hits;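 further: Gal4-VP16 expression switched on by copper sulfate through the metallothionein promoter; nearly all actives have a fitted effect of over 50% in size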
RORg inh – blocks mouse ROR gamma transcriptional activity | Potency, µM (doses to about 53.6 µM), usual class: inhibitors | Drosophila S2 Gal4-RORgamma UAS-luciferase reporter, 20 h | 310,000 compounds, 5.4% hits | AID 2551; further: nearly all actives have a fitted effect of over 60% in size
Target sequence (P51450 whole entry, looked up, the tested form may be a part): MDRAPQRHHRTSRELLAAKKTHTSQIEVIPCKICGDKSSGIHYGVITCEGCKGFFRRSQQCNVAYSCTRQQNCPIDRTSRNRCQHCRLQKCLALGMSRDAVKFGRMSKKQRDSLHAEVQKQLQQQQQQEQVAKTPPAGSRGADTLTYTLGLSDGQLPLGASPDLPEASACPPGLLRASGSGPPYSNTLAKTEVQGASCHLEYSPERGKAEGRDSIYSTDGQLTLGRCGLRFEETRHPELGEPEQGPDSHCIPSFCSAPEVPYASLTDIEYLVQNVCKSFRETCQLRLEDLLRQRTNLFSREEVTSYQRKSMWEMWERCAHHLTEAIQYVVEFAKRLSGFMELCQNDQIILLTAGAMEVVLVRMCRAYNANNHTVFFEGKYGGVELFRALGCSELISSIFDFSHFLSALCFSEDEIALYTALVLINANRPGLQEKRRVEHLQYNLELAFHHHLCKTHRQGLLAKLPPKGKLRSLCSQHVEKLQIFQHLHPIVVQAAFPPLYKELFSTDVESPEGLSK
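Schneider cells (Drosophila), stable Gal4 DBD–ROR gamma + UAS-luc; 1 hr cmpd preincubation; Cu2+ induction 700 uM final; 20 hr ambient; luminescence.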
Numbers stand for hits; . = inactive; ? = inconclusive; / = no result shown; [ ] = another dose, or the depositor's remark. In the library only some 11% were active in any assay of this set; here they are far more common. Unless noted, the call rests on the fitted dose curve; in most records, active means well fitted curve in the direction sought with a large enough effect; inconclusive means small, poorly fitted or top-dose-only effect, or another doubt; inactive means no such curve, though single readings can be large; an effect the other way counts as inactive or inconclusive.

SMILES	SW480 rereplic	IL-1B inflam inh	MCF10A rereplic	Gal4-VP16 FLuc	RORg inh
Cc1sc(NC(=O)c2cccc(N3C(=O)CCC3=O)c2)nc1-c1ccccc1	.	-57	.	/	/
CCNC(=S)Nc1cc(C)ccn1	.	.	.	5.6µM	2.5µM
CCCCN(C)C(=O)c1ccc2c(c1)S(=O)(=O)c1ccccc1C2=O	.	.	.	.	.
Cc1ccc(C(=O)CC(=O)c2ccc(C)cc2O)cc1	.	.	.	?	8.9µM
CCN(CC(=O)NC(=O)NC1CCCCC1)Cc1nc2ccccc2c(=O)[nH]1	.[9.22 µM]	.	.	0.562µM	0.562µM
CC1=C2CCCC[C@@]23C2C(=O)N(C)C(=O)[C@@H]2ON3OC1 (stereo not given in full)	/	.	/	/	/
CCC1CSC(Nc2ccc(C(=O)/C=C/c3ccc(OC)c(OC)c3)cc2)=N1 (stereo not given)	?	-93.5	?	?	?
CC[C@H](C)[C@H](NC(=O)[C@H](C)NC(=O)CNC(=O)[C@H](CCCN=C(N)N)NC(=O)[C@H](C)NC(=O)[C@H](CC(C)C)NC(=O)[C@H](CCC(=O)O)NC(=O)[C@H](CC(C)C)NC(=O)[C@H](C)NC(=O)[C@@H](N)CCC(=O)O)C(=O)N[C@@H](Cc1ccccc1)C(=O)N[C@@H](CCC(N)=O)C(=O)N[C@@H](C)C(=O)O	/	/	/	.	.
Cc1ccc(-c2cc3c(nn2)-c2ccccc2C3=O)cc1	.	.	.	2µM	1.1µM
O=[N+]([O-])c1ccc(O)c(Nc2ncnc3ccc(Br)cc23)c1	?	.	13µM	.	?
COc1ccc(/C(=N/Nc2ncnc3ccccc23)C(=O)O)cc1	?	.	.	0.501µM	0.282µM
O=C1c2ccccc2-c2nnc(-c3ccc(F)cc3)cc21	.	.	.	.	.
CC(=O)c1ccc(NC(=S)Nc2cccc(Cl)c2C)cc1	.	.	.	?	11.2µM
O=C(O)CCCC(=O)Nc1ccc(OCc2nc3ccccc3s2)cc1	.	.	.	.	.
CCCc1cc(C(=O)OCC(=O)N(CCC)c2c(N)n(Cc3ccccc3)c(=O)[nH]c2=O)sc1C	.	.	.	/	/
CCOC(=O)c1c(-c2ccccc2)csc1NC(=O)c1nn(CC)cc1Br	.	-67	.	.	.
CCOc1ccc(NC(=S)NC(C)CCc2ccccc2)cc1 (stereo not given)	.	.	.	7.08µM	2.51µM
COc1cccc(C(=O)N2CCC[C@H]2C(=O)N2CCC[C@H]2C(=O)N[C@H](C)c2ccccc2)c1	/	.	/	/	/
COc1cccc(-c2ccc3c(c2)C2CC3CCN2C(C)=O)c1 (stereo not given)	.	.	.	/	/
COC(=O)C1=NN(C(=O)c2cccc(Cl)c2)C(O)(C(C)(C)C)C1 (stereo not given)	.	.	?	?	5.01µM
CNC(=O)c1cc(Nc2nnc(-c3ccc(O)cc3)c3ccccc23)ccc1OC	.	-58.6	.	.	.
O=C(COc1ccc2ccccc2c1)Nc1nccs1	.	.	.	16µM	10µM
c1ccc(COc2ccc(CNCc3cccnc3)cc2)cc1	.	-63	.	.	.
O=[N+]([O-])c1ccccc1-c1cc(-c2ccccc2O)n[nH]1	.	-74	.	?	?
CC(c1ccc(Cl)cc1)n1c(-c2ccc3ccccc3n2)n[nH]c1=S (stereo not given)	.	.	?	4.47µM	1.78µM
SMILES	SW480 rereplic	IL-1B inflam inh	MCF10A rereplic	Gal4-VP16 FLuc	RORg inh
CCC(C)c1ccc(NC(=O)COC(=O)CCNC(=O)c2ccco2)cc1 (stereo not given)	.	.	.	/	/
COC(=O)N1C(=O)[C@@](c2ccccc2)(C(C)C)N1C(=O)OC	?	?	?	.	10µM
COc1ccc(NC(=O)CC2C(=O)N(C)C(=S)N2CCc2ccccc2F)cc1 (stereo not given)	.	-79	?	.	.
O=C(Cc1ccccc1)N1CCCC(c2nc(-c3ccc(S(=O)(=O)N4CCCC4)cc3)no2)C1 (stereo not given)	.	-71.5	.	.	.
COc1cccc2sc(N(CCCN(C)C)C(=O)c3ccc(S(=O)(=O)N4CCCc5ccccc54)cc3)nc12	?	-50	?	?	?
CCC1Sc2ccc(S(=O)(=O)CCC(=O)Nc3c(Cl)cc(OC)cc3OC)cc2NC1=O (stereo not given)	.	.	.	.	.
Cc1noc(C)c1COc1ccccc1C(=O)NCCc1ccc(F)cc1	.	.	.	/	/
Cc1nc(NC(=S)Nc2ccccc2)sc1C	.	.	.	5µM	0.89µM
O=C(NC(=S)Nc1ccc(CN2CCOCC2)cc1)c1ccc(-c2ccc(Cl)cc2)o1	.	.	.	.	.
Cc1cccc2sc(N3CCN(C(=O)c4cccs4)CC3)nc12	.	-78	.	/	/
Cc1noc(C)c1NC(=O)Nc1cccc2c1O[C@@H](CN(C)C(=O)Nc1ccc3c(c1)OCO3)[C@@H](C)CN([C@H](C)CO)C2=O	.	.	.	/	/
COCC#Cc1ccc2c(c1)O[C@@H](CN(C)S(=O)(=O)c1cccc(F)c1)[C@@H](C)CN([C@H](C)CO)S2(=O)=O	/	.	/	/	/
O=C(c1ccc2c(c1)OCO2)N(Cc1cccs1)C1(C(=O)NC2CCCCC2)CCCCC1	.	-55	?	.	.
CCc1ccc(CN(C)Cc2nc(Cc3ccc(OC)c(OC)c3)no2)nc1	.	.	.	.	10µM
O=C1C2C3C=CC(CO)(O3)C2C(=O)N1c1ccc(-c2ccccc2)cc1 (stereo not given)	/	/	/	10µM	6.3µM
CC(C)(C)c1ccc(OCC(=O)Nc2ccc(C(=O)Nc3ccccc3C(=O)O)cc2)cc1	.	.	18µM	.	.
COc1ccc(Nc2nc(NCC3CCCO3)c3ccccc3n2)c(OC)c1 (stereo not given)	.	/	.	.	.
CCN(CC)c1ccc(/C=N/N(c2ccccc2)c2ccccc2)c(O)c1	?	.	?	?	?
Cc1ccc2c(Cl)cc(Cl)c(OCC(=O)NCc3ccco3)c2n1	/	/	/	11µM	7.1µM
Cc1nn(C)c(C)c1NS(=O)(=O)c1ccccc1Cl	?	.	.	/	/
Clc1ccc(-n2cccc2CN2CCc3c([nH]c4ccccc34)C2c2ccccn2)nc1 (stereo not given)	?	.	?	.	13µM
Cc1ccc(C(=O)NC(=S)Nc2ccccc2C(F)(F)F)c(C)c1	.	.	.	.	.
S=c1nccc(-c2ccc3c(c2)CCO3)[nH]1	.	.	.	6.3µM	3.2µM
COc1ccc(C(=O)NC(=S)NNC(=O)c2ccc(C)cc2)cc1	.	.	.	/	/
CCN(CC)c1ccc(NC(=O)c2ccccn2)cc1S(=O)(=O)Nc1ccccc1OC	.	.	.	/	/
CCc1ccc2nc(N(CCCN(C)C)C(=O)c3ccc(S(=O)(=O)N4CCCC4)cc3)sc2c1	?	.	?	.	.
O=C(NC(=S)Nc1ccc(CN2CCOCC2)cc1)c1ccc(-c2cccc(Cl)c2)o1	?	?	?	14µM	3.2µM
NC[C@@H]1O[C@H](C23CC4CC(CC(C4)C2)C3)Cc2c1ccc(O)c2O	?	.	.	?	?
CCCC(c1nnnn1CS(=O)(=O)c1ccc(C)cc1)N1CCN(c2ccccc2)CC1 (stereo not given)	.	.	.	.	.
